This note sets out measurements from PubChem BioAssay AID1259312 (Keith Lab, Institute of Cancer Science, University of …, 2017).

Out of some 4,500 compounds screened, about 200 (4.4%) were called active. Many of the other results were omitted from the sample, so actives are more common in it than they were. Values without a mark were called inactive.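 How the source made its calls: active means cell survival measured by absorbance rises more than 2.5-fold over infected cells without compound; inactive means the rest.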

The nature of the assay: survival after telomere uncapping, modulators, primary screen, cell-based (AID 1259312).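 Further: virus expresses mutant telomerase RNA that uncaps telomeres and kills cells; compound added 2 days after infection so exposure lasts 3 days.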 To be noted: HCT116 + Ad-hTR-mut, MTT, 5 d; at 10 µM, hits give high values.
Regarding `N#Cc1c(-c2ccc(Cl)cc2Cl)csc1N`, the fold change is -1.22.

As for `Cc1nc2sc3c(c2c(=O)n1N)CCC3`, the fold change was -1.06.

Take `CC(C)(C)c1ccc(C(N2CCCCC2)P(=O)(c2ccccc2)N2CCCCC2)cc1` (centres undefined): the fold change was -1.12.

In the case of `O=c1[nH]c2nonc2[nH]c1=O`, the fold change entry is “inactive”.

`O=S1(=O)N=C(N2CCCc3ccccc32)c2ccccc21`: the fold change was 1.46.

With `ClCCOc1nc(OCCCl)nc(OCCCl)n1`, the fold change is 2.12.

As to `NNC(=O)c1ccc(COc2ccc3c(c2)CCC3)o1`, the fold change was -1.37.

Take `Cn1cc([N+](=O)[O-])c(C(=O)n2cccn2)n1`: the fold change is -1.36.

Regarding `O=c1c2ccccc2c2nc3c(c(-c4cccc(Br)c4)c12)c(=O)c1ccccc13`, the fold change is -1.26.

`Oc1ccc2ccccc2c1/C=N/c1nccs1`: the fold change result is “active”.

On to `O=C1CC(c2ccccc2)CC2=C1C(c1ccc(-c3ccccc3)cc1)Nc1ccccc1N2` (centres undefined), for which the fold change is 1.1.

Take `O=C(NC1(C(=O)O)CCc2ccccc2C1)OCC1c2ccccc2-c2ccccc21` (centres undefined): the fold change was -1.79.

Take `O=[N+]([O-])c1cc(Cl)c2cccnc2c1O`: the fold change was 2.

For `O=[N+]([O-])c1ccc(Cl)cc1NCCO`, the fold change is 2.39.

As for `Oc1ccc(Br)cc1C=Nc1ccc(Cl)cn1`, the fold change entry is “inactive”.

For the compound `Oc1[nH]c(=S)sc1/C=C/C=C/C=Nc1ccccc1`, the fold change result is “inactive”.

Take `O=[N+]([O-])c1ccc(N2CCOCC2)c(S(=O)(=O)N2CCOCC2)c1`: the fold change was -1.09.

Consider `CSc1nnnn1-c1ccccc1`, for which the fold change is -1.25.

As to `N#CC1=C(N)OC2=C(C(=O)CCC2)C1c1ccc(Br)s1` (centres undefined), the fold change is -1.06.

As for `N#Cc1c(N)nc2c(c1-c1cccc(Br)c1)CCCCC2`, the fold change was -1.02.

In the case of `Cc1nc2ccccc2nc1C`, the fold change is -2.23.

Take `CC1CCN(S(=O)(=O)c2ccc(Cl)cc2)CC1`: the fold change is 1.93.

For the compound `O=S(=O)(Nc1ccc(S(=O)(=O)Nc2ccc(F)cc2)cc1)c1ccccc1`, the fold change is -1.01.

On to `CC(Sc1ccccn1)c1nc(N)nc(N2CCCc3ccccc32)n1` (centres undefined), for which the fold change was -4.94.

Turning to `CS(=O)(=O)N1CCc2ccccc2C1`, the fold change was -1.26.

For the compound `Cc1[nH]nc2c1C1(C(=O)Nc3cc(Br)ccc31)C(C#N)=C(N)O2` (centres undefined), the fold change was 3.96 (active).

On to `c1csc(-c2nc3sc(-c4cccs4)nc3s2)c1`, for which the fold change was -2.65.

As to `Cc1nc2ccccc2nc1NO`, the fold change result was “active”.

Consider `O=C1CN(C(=O)CSC2CCS(=O)(=O)C2)c2ccccc2N1` (centres undefined), for which the fold change was -1.24.

`CCOC(=O)CN(C1=NS(=O)(=O)c2ccccc21)c1ccccc1`: the fold change was 1.02.

Consider `CC1(C)CC(=O)C2=C(C1)OC(N)=C(C#N)C2c1cc(Br)cs1` (centres undefined), for which the fold change is -1.65.

As for `Cc1ccc(-c2nc(CSc3nccc(N)n3)cs2)cc1`, the fold change is -2.25.

For `Cc1ccc(C)n1-c1sc2c(c1C(=O)O)CCCC2`, the fold change is -1.1.

Take `COCCNS(=O)(=O)c1ccccc1`: the fold change is -1.41.

Consider `Clc1ccc(N=Cc2cccc3ccccc23)nc1`, for which the fold change was 1.13.

For `C=CCOC(=O)c1sc(NC(=O)c2ccco2)nc1C`, the fold change was -1.45.

Consider `CCOC(=O)CO/N=C(\C(=O)O)c1ccn[nH]1`, for which the fold change result was “inactive”.

Consider `O=[N+]([O-])c1ccc(O)c(N=Cc2cc(Br)cc(Br)c2O)c1`, for which the fold change result is “active”.

Regarding `O=C(CCCc1c[nH]c2ccccc12)NCCSc1ccccc1`, the fold change is -1.53.

As to `CC(=O)N/C(=N/c1nc(C)cc(C)n1)Nc1ccc(F)cc1F`, the fold change entry is “inactive”.

Take `N#CC(C#N)=Cc1ccc(-c2cccc(C(F)(F)F)c2)o1`: the fold change is 2.62 (active).

Consider `O=c1[nH]nc(CSCc2csc(-c3ccccc3)n2)[nH]1`, for which the fold change entry was “inactive”.

As for `CC(=O)OC[C@H]1O[C@@H](n2cc(C)c(=O)[nH]c2=O)C[C@@H]1OC(C)=O`, the fold change was -1.48.

On to `N#CCS/C(SCC(=O)c1ccc2c(c1)OCO2)=C(/C#N)C(=O)c1ccc2c(c1)OCO2`, for which the fold change is 2.84 (active).

Turning to `O=S1(=O)CCC(SCc2nnc(-c3ccccc3)o2)C1` (centres undefined), the fold change was -1.78.

As to `CC(C)(C)c1[nH]nc2c1C(c1ccc(F)cc1)C(C#N)=C(N)O2` (centres undefined), the fold change is 1.28.

Take `CCCCCCCCCCCCCCC(CC(=O)O)C(=O)O` (centres undefined): the fold change is 2.88 (active).

Regarding `O=[N+]([O-])c1cc(Br)cc(C=Nc2cc(Cl)cc(Cl)c2)c1O`, the fold change result was “inactive”.

Take `c1ccc(OCC2CCNCC2)nc1`: the fold change is 2.98 (active).

In the case of `Cc1c(Br)c([N+](=O)[O-])nn1CC(=O)O`, the fold change is 1.12.

`N#CC1Cc2cc([N+](=O)[O-])ccc2-c2cc(Cl)cc(Cl)c21` (centres undefined): the fold change was -3.59.

With `Cn1cc(/C=C2\C(=O)NC(=S)N(c3ccc(Br)cc3)C2=O)c2ccccc21`, the fold change is -1.42.

Regarding `C1=CN(c2ccccc2)C(C=NCc2ccccc2)=CS1`, the fold change is 3.25 (active).

In the case of `CN(C)CCCNc1ccc([N+](=O)[O-])cc1Cl`, the fold change is 3.8 (active).

For `Cn1cc(Cl)c(C(=O)N2CCc3ccccc3C2)n1`, the fold change was -2.46.

`OC(c1nc2ccccc2[nH]1)C(O)c1nc2ccccc2[nH]1` (centres undefined): the fold change was 3.31 (active).

In the case of `O=[N+]([O-])c1ccc(Nc2ccc3c(c2)OCCO3)nc1`, the fold change was -1.85.

On to `COc1ccc(S(=O)(=O)NC2CCCCCC2)cc1`, for which the fold change is 3.33 (active).

With `O=C(NC1CCCC1)c1ccc(COc2cc(Cl)ccc2Cl)o1`, the fold change is -1.53.

For `O=C(c1ccc(COc2ccc(I)cc2)o1)N1CCCC1`, the fold change was -1.09.

Take `CN(C)c1ccc(NC(=O)c2sc(=S)[nH]c2N)cc1`: the fold change was -1.46.

Regarding `COc1ccc(S(=O)(=O)Nc2cc(Cl)c(Cl)cc2Cl)cc1`, the fold change is 3.11 (active).

In the case of `C=CCOC(=O)c1sc(NC(=O)c2cccs2)nc1C`, the fold change is -1.68.

Regarding `COC(=O)CCC(C)C1CCC2C3C(C[C@H](O)C12C)C1(C)CC[C@@H](O)CC1C[C@H]3O` (some centres undefined), the fold change is 4.26 (active).

For `O=C(C1=C(O)C(=O)N(CCN2CCOCC2)C1c1ccco1)c1ccco1` (centres undefined), the fold change was -1.73.

Consider `COc1ccc2[nH]c(=O)c(=O)[nH]c2c1`, for which the fold change is 1.16.

`CN(C)S(=O)(=O)Nc1cccc([N+](=O)[O-])c1`: the fold change is 1.12.

Take `COc1ccc(-c2nc(-c3cccnc3)no2)cc1`: the fold change was -1.74.

`CC(C)N1C=C(Cc2cccnc2)C2=C(C1)C(c1cccnc1)C(C#N)=C(N)O2` (centres undefined): the fold change is 2.25.
